# PubChem BioAssay (NCI)
# This is part of a sample that, as a whole, favours compounds with a hit. Of some 83,000 tested, about 20% had one in any assay.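 Each cell line was grown in a 96-well plate and treated with one concentration of compound for 48 hours. Values below 10 were considered active.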 Values without a mark were called inactive. The source made the active and inactive calls.
# Columns and labels:
# Assay in all cases: NCI-60 one-dose screen, 48 h (100 = growth as untreated, 0 = no growth, -100 = all killed)
# Conditions in all cases: 10 µM unless noted
# [1] = system: NCI-H23 lung
# [2] = system: NCI-H226 lung
# [3] = system: NCI-H322M lung
# [4] = system: HOP-62 NSCLC
# [5] = system: NCI-H460 lung
# [6] = system: 786-0 renal
# [7] = system: MDA-MB-231 breast
# [8] = system: SF-268 CNS
# [9] = system: SF-539 CNS
# [10] = system: U251 CNS
# [11] = system: UACC-62 melanoma
# [12] = system: SK-MEL-28 melanoma
# [13] = system: SN12C renal
# [14] = system: UO-31 renal
# [15] = system: OVCAR-8 ovarian
# [16] = system: OVCAR-3 ovarian
# [17] = system: MDA-MB-435 melanoma
# [18] = system: SW-620 colon
# [19] = system: MCF7 breast
# [20] = system: KM12 colon
SMILES,growth [1],growth [2],growth [3],growth [4],growth [5],growth [6],growth [7],growth [8],growth [9],growth [10] [%],growth [11],growth [12],growth [13],growth [14],growth [15] [%],growth [16],growth [17],growth [18],growth [19],growth [20]
CCC1CN1P(=O)(OCCOC)N1CC1CC (stereo not given),114%,109%,101%,111%,111%,103%,107%,109%,97.1%,102,103%,107%,101%,88.6%,105,119%,98.9%,106%,99.4%,114%
O=C1NC(=O)C(=Cc2cn(Cc3ccccc3)c3ccccc23)C(=O)N1,93.2%,-68.9% (active),81.7%,73.9%,29.9%,104%,84.9%,90.8%,89.1%,84.1,40.6%,98%,88.8%,71.7%,81.1,72.6%,91.4%,83.6%,85.9%,99.5%
Oc1ccc2c3c1O[C@H]1c4[nH]c5ccccc5c4C[C@@]4(O)C(C2)N(CC2CC2)CC[C@]314,90.9%,94.4%,94.3%,95.9%,107%,95.2%,101%,93.2%,103%,90.2,102%,105%,103%,69.9%,93.2,89.1%,100%,99.9%,99.7%,90.7%
COc1cc(N(CCCl)CCCl)ccc1C=Nc1ccccc1C(=O)O,101%,94.7%,95.7%,110%,81.1%,110%,96.8%,103%,102%,95.8,96.4%,94.3%,99.2%,78.5%,92.9,97.8%,102%,91.6%,93.7%,71.1%
C[C@]12CC[C@H](OC3OC(O)C(O)C(O)C3O)C=C1CCC1C2CC[C@]2(C)[C@@H](c3ccc(=O)oc3)CC[C@]12O (stereo not given in full),-68.9% (active),-70.6% (active),-71.8% (active),-97.8% (active),-80.1% (active),-84.4% (active),-72.1% (active),-99.4% (active),-83.1% (active),104,-84.3% (active),-82.9% (active),-37.7% (active),-92.3% (active),110,-99.2% (active),-88.2% (active),-90.5% (active),-64.3% (active),-93.8% (active)
c1ccc2nc(OCCN3CC3)ccc2c1,74.2%,83.1%,94%,76.8%,72.3%,84.2%,75%,96.6%,97.5%,85.1,79.3%,111%,79.9%,59.4%,78.2,74.3%,83.3%,64.8%,71.4%,80.3%
COc1ccc(OC)c(/C=C(/C)[N+](=O)[O-])c1,53.8%,94.3%,98%,38.9%,33.1%,90.9%,68.4%,65.3%,84.4%,26.7,63.4%,74.7%,32.3%,-46.3% (active),13.1,-11.3% (active),23.1%,-77% (active),6.58% (active),26.5%
CCN(CC)c1ccc(C=C2C(=O)NC(=S)NC2=O)cc1,93.4%,85.5%,104%,98.1%,104%,96.7%,93.7%,80.1%,97.4%,77,85.9%,103%,91.8%,76.1%,93,80.6%,98.1%,77.9%,60.3%,96.8%
